# Laboratory results taken from the supplement of paper PMC6555819.
# Legend:
# Experiment in all cases: PBM binding z-score (relative to random genomic background probes); higher = stronger binding; sequences stand for … in GC…GCGATTGACAGCGTAGAATGAAGG
# [1] = system: FXR:RXRa (NR concentration 270 nM, RXRa partner concentration 90 nM)
# How it was run: (§1)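 Ligand-free nuclear receptor dimers were bound for 1 h to custom Agilent 4×180K protein-binding microarrays. Detection used antibodies against each partner (one per run). Binding z-scores rest on regression-normalized fluorescence, with random background probes as the reference.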
# [2] = system: LXRa:RXRa (NR concentration 270 nM, RXRa partner concentration 90 nM)
# How it was run: as §1
# [3] = system: LXRa homodimer (NR concentration 270 nM)
# How it was run: as §1
# [4] = system: LXRb:RXRa (NR concentration 270 nM, RXRa partner concentration 90 nM)
# How it was run: as §1
# [5] = system: LXRb homodimer (NR concentration 270 nM)
# How it was run: as §1
# [6] = system: PPARa:RXRa (NR concentration 270 nM, RXRa partner concentration 90 nM)
# How it was run: as §1
# [7] = system: PPARg:RXRa (NR concentration 180 nM, RXRa partner concentration 90 nM)
# How it was run: as §1
# [8] = system: PPARg:RXRa 270nM:90nM, anti-RXR (NR concentration 270 nM, RXRa partner concentration 90 nM)
# How it was run: as §1
# [9] = system: PPARg:RXRa 30nM:10nM, anti-RXR (NR concentration 30 nM, RXRa partner concentration 10 nM)
# How it was run: as §1
# [10] = system: PPARg:RXRa 90nM:30nM, anti-RXR (NR concentration 90 nM, RXRa partner concentration 30 nM)
# How it was run: as §1
# [11] = system: PPARg:RXRa DBDmut IVT, anti-RXR (DBD mutation: RXRa K156A/R161A, NR concentration 270 nM, RXRa partner concentration 90 nM)
# How it was run: as §1
# [12] = system: PPARg:RXRa IVT, anti-PPARg (NR concentration 270 nM, RXRa partner concentration 90 nM)
# How it was run: as §1
# [13] = system: PPARg DBDmut:RXRa IVT, anti-PPARg (DBD mutation: PPARg1 K132A/R137A, NR concentration 270 nM, RXRa partner concentration 90 nM)
# How it was run: as §1
# [14] = system: PPARg DBDmut IVT, anti-PPARg (DBD mutation: PPARg1 K132A/R137A, NR concentration 270 nM)
# How it was run: as §1
# [15] = system: PPARg homodimer (NR concentration 180 nM)
# How it was run: as §1
# [16] = system: PXR:RXRa (NR concentration 270 nM, RXRa partner concentration 90 nM)
# How it was run: as §1
# [17] = system: PXR homodimer (NR concentration 270 nM)
# How it was run: as §1
# [18] = system: RARa:RXR (NR concentration 270 nM, RXRa partner concentration 90 nM)
# How it was run: as §1
# [19] = system: RARa homodimer (NR concentration 270 nM)
# How it was run: as §1
# [20] = system: RARb:RXRa (NR concentration 270 nM, RXRa partner concentration 90 nM)
# How it was run: as §1
Sequence,PBM binding z-score [1],PBM binding z-score [2],PBM binding z-score [3],PBM binding z-score [4],PBM binding z-score [5],PBM binding z-score [6],PBM binding z-score [7],PBM binding z-score [8],PBM binding z-score [9],PBM binding z-score [10],PBM binding z-score [11],PBM binding z-score [12],PBM binding z-score [13],PBM binding z-score [14],PBM binding z-score [15],PBM binding z-score [16],PBM binding z-score [17],PBM binding z-score [18],PBM binding z-score [19],PBM binding z-score [20]
CAAACTAGGTCAAGGTCAAAGACGGTTTGTGCCA,6.55,5.25,3.28,4.37,1.4,6.32,9.9,8.3,6.78,8.62,8.62,8.85,4.67,5.73,5.24,4.88,2.2,5,2.69,5.16
CCTGGCAGGCCAATCTGGGTCACTCAAGGCTTGA,0.937,0.927,-0.703,0.276,-1.26,2.69,1.37,2.06,-0.284,1.22,3.55,4.78,-0.588,-0.975,0.0231,0.725,-0.786,1.11,-1.09,1.64
GCATGTAGGTAATACAAGGTGAAAGTCCGATTGT,0.127,1.13,0.162,0.172,-0.45,1.62,1.34,1.52,0.458,0.981,4.42,4.28,0.0664,0.517,0.562,0.369,0.257,1.52,0.17,0.218
GCGACTGGGGCAATGCAGGTTACCATAAGGTTGG,0.0254,0.655,-0.566,0.504,-0.824,1.78,1.65,1.26,-0.113,0.69,4.37,4.53,-0.0887,-0.128,0.0203,0.548,-0.5,0.919,-0.465,0.959
ATCTCTAAGTAAAGTTCAGTGAAAGATCGATAGA,1.27,1.99,1.87,1.23,0.906,1.66,1.4,2.92,1.3,2.75,0.19,0.648,1.26,1.06,1.44,2.03,1.8,1.34,1.77,2.63
